# From PubChem BioAssay
# Values joined by “and” are separate entries in the source; they are usually repeats but may differ in a detail not shown here. Equal values may be shown once. Active and inactive are the calls of the source.
# What was measured:
# [1] = system: PRMT1 (protein arginine N-methyltransferase 1); assay: PRMT1 binders on small-molecule microarrays, primary screen, biochemical, small-molecule microarray, 635 nm fluorescence (AID 1088); conditions: small-molecule microarray binding, higher = more signal;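 note: binding of Prmt1 protein to compounds spotted on small-molecule microarray slides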
# [2] = yeast growth modulation, basal conditions, primary screen, YJM789 clinical isolate, OD600, 24 h (AID 1089);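 note: growth of clinical yeast isolate S. cerevisiae YJM 789 seeded 1000 cells per well; test concentration not given here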; conditions: S. cerevisiae YJM789 growth, higher = more signal, called active from +8 up or from −8 down
# [3] = fission yeast growth modulation, primary screen, strain 972, OD600, 24 h, no modulator (AID 1090);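 note: basal condition with compound alone and no growth modifier present; test concentration not given here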; conditions: S. pombe 972 growth, higher = more signal, called active from +8 up or from −8 down
# [4] = S. cerevisiae growth modulation with rapamycin, primary screen, strain BY4716, OD600, 96 h (AID 1091); conditions: higher = more signal, called active from +8 up or from −8 down; note: test concentration not given here
# [5] = target: Torsin-1A-interacting protein 2 (Homo sapiens) (UniProt Q8NFQ8); assay: LULL1 binders on small-molecule microarray, primary screen, cell lysate, human LULL1 lysate, 635/667 nm fluorescence (AID 1092); conditions: hLULL1 lysate binding, 635 nm fluorescence, higher = more signal;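 note: probe is lysate of COS7 cells overexpressing human LULL1; score merges per-feature 667 nm fluorescence with signal-to-noise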
# Sequence of Torsin-1A-interacting protein 2 (Homo sapiens) (Q8NFQ8 whole entry, looked up): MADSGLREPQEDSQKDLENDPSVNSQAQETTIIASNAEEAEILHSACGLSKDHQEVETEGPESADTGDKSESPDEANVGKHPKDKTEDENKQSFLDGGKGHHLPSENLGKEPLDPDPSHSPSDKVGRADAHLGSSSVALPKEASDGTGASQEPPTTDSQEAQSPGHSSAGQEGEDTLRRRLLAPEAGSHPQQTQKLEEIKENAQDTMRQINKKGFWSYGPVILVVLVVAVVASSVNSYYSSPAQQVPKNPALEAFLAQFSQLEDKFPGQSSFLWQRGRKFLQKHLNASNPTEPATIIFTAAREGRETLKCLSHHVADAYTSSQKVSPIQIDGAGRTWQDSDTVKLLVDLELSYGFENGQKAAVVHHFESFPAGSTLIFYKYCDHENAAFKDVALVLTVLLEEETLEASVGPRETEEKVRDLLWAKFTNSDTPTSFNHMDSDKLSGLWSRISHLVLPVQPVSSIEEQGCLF
# [6] = E. coli growth modulation, two-sided OD650, primary screen, E. coli filamentation project, strain DRC41, 24 h (AID 1093); conditions: OD650, 24 h, higher = more signal, called active from +8 up or from −8 down;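 note: MC1000 strain lacking acrAB efflux and sulA so SOS filamentation is blocked; test concentration not given here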
# [7] = small-molecule microarray binders of probe aLefty2, primary screen, biochemical, biotinylated probe, 635/667 nm fluorescence (AID 1094); conditions: higher = more signal;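 note: score merges spot fluorescence near 667 nm with spot signal-to-noise ratio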
# [8] = system: Noggin (protein binding on small-molecule microarray); assay: Noggin binders on small-molecule microarray, primary screen, biochemical, 635/667 nm fluorescence (AID 1095); conditions: 635 nm fluorescence, higher = more signal;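 note: score merges 667 nm feature fluorescence with signal to noise over triplicate slides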
# [9] = target: Neurogenic locus notch homolog protein 3 (Homo sapiens) (UniProt Q9UM47); assay: NOTCH3 binders on small-molecule microarray, primary screen, biochemical, 635/667 nm fluorescence (AID 1096); conditions: NOTCH3 binding, 635 nm fluorescence, higher = more signal
# Sequence of Neurogenic locus notch homolog protein 3 (Homo sapiens) (Q9UM47 whole entry, looked up): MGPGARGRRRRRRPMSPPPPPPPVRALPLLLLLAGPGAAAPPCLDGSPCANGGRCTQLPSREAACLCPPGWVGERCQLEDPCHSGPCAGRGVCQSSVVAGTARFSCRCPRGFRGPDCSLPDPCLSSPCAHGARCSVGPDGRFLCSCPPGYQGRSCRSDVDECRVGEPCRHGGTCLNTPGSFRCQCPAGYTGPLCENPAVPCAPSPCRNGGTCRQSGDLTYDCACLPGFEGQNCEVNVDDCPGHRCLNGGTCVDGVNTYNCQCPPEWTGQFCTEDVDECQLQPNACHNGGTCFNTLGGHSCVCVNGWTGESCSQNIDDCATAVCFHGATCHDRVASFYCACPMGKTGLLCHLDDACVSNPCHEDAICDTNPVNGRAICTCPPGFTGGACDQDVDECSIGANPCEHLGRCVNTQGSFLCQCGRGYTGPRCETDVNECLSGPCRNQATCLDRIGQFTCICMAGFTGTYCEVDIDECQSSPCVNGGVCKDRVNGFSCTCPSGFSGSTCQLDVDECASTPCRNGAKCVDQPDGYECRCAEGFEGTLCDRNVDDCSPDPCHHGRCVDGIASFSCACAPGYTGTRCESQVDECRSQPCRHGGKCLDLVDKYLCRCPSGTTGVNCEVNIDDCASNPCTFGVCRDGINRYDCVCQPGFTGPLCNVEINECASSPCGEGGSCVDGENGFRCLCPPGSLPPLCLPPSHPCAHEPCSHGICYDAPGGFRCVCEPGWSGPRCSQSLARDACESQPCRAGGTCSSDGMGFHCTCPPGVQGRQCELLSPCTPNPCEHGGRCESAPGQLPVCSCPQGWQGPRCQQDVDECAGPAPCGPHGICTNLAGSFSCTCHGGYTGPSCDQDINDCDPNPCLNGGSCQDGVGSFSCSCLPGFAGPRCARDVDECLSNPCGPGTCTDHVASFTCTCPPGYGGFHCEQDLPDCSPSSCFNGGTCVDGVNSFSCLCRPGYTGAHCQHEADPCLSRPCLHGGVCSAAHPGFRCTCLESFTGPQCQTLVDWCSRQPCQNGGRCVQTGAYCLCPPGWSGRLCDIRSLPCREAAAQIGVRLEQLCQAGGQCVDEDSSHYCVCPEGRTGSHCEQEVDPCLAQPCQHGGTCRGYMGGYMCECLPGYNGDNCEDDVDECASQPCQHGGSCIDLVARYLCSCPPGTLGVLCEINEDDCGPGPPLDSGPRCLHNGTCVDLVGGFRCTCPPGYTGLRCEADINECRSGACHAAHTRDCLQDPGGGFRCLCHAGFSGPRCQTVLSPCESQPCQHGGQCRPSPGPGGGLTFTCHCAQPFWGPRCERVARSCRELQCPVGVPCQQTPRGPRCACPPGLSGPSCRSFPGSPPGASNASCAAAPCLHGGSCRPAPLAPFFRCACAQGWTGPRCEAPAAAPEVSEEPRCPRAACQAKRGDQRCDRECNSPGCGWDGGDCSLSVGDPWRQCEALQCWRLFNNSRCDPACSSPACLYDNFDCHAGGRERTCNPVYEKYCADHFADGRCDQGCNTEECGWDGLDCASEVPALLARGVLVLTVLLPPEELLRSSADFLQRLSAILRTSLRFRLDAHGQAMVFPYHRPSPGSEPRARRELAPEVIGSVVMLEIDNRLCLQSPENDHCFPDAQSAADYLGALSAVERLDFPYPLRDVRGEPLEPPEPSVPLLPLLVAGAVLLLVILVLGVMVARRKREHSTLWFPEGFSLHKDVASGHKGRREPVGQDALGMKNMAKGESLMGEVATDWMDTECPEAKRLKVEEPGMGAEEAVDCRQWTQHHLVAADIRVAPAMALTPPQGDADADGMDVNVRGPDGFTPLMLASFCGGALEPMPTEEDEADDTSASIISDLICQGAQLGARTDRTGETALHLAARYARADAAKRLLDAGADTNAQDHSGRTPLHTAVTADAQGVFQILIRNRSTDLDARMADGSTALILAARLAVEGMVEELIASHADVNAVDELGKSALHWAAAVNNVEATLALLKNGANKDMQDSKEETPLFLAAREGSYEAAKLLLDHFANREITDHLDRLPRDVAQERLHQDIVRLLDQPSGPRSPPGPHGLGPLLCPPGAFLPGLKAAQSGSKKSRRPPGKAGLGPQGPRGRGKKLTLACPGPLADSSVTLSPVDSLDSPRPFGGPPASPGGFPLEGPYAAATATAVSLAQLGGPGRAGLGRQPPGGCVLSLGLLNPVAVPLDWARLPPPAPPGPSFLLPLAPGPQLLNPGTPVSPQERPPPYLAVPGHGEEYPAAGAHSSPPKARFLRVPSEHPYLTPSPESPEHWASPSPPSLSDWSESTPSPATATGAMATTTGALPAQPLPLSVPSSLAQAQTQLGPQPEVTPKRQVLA
# [10] = small-molecule microarray binders of probe aEGFR, primary screen, biochemical, biotinylated probe, 635/667 nm fluorescence (AID 1097); conditions: higher = more signal;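 note: probe is a biotinylated anti-EGFR antibody binding compounds printed on slides; score combines fluorescence near 667 nm and signal to noise of each spot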
# [11] = system: Plasmodium falciparum Sir2 (PF13_0152, Sir2A); assay: pfSir2 binders on small-molecule microarrays, primary screen, biochemical, small-molecule microarray, 635 nm fluorescence (AID 1098); conditions: small-molecule microarray binding, fluorescence 635 nm; higher = more signal;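 note: score merges spot fluorescence intensity with its signal-to-noise ratio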
# [12] = small-molecule microarray binders of probe aDKK1, primary screen, biochemical, biotinylated probe, 635/667 nm fluorescence (AID 1099); conditions: higher = more signal;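 note: score merges 667nm spot fluorescence with signal to noise across triplicate slides; reference of the scale not given here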
# [13] = small-molecule microarray binders of probe aCHRDL2, primary screen, biochemical, biotinylated probe, 635/667 nm fluorescence (AID 1100); conditions: higher = more signal
# [14] = splicing luciferase reporter signal modulators, primary screen, spliceosome inhibition project, cell-based, HEK293, splice +/- reporter (AID 1101); conditions: luminescence, 24 h, higher = more signal, called active from +8 up or from −8 down;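 note: HEK293 cells carrying a splicing-competent luciferase reporter gene; test concentration not given here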
# [15] = target: Fibroblast growth factor 10 (Homo sapiens) (UniProt O15520); assay: FGF10 binders on small-molecule microarrays, primary screen, biochemical, small-molecule microarray, 635 nm fluorescence (AID 1102); conditions: FGF10 binding, fluorescence 635 nm, higher = more signal
# Sequence of Fibroblast growth factor 10 (Homo sapiens) (O15520 whole entry, looked up): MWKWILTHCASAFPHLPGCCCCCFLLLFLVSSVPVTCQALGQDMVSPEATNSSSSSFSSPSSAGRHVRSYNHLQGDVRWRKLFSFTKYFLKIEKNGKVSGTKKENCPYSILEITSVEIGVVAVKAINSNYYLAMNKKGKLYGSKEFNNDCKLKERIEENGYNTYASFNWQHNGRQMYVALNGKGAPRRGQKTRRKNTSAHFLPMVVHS
# [16] = system: glycogen synthase kinase-3 (GSK3A per assay name; protocol says GSK3B); assay: GSK3 binders on small-molecule microarrays, primary screen, biochemical, small-molecule microarray, 635 nm fluorescence, GSK3A (AID 1103); conditions: small-molecule microarray binding, fluorescence 635 nm; higher = more signal; note: the record names both GSK3A and GSK3B
# [17] = target: Epidermal growth factor receptor (Homo sapiens) (UniProt P00533); assay: EGFR binders on small-molecule microarrays, primary screen, biochemical, small-molecule microarray, 635 nm fluorescence (AID 1104); conditions: EGFR binding, higher = more signal;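 note: score merges 667 nm emission intensity with spot signal to noise over triplicate slides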
# Sequence of Epidermal growth factor receptor (Homo sapiens) (P00533 whole entry, looked up): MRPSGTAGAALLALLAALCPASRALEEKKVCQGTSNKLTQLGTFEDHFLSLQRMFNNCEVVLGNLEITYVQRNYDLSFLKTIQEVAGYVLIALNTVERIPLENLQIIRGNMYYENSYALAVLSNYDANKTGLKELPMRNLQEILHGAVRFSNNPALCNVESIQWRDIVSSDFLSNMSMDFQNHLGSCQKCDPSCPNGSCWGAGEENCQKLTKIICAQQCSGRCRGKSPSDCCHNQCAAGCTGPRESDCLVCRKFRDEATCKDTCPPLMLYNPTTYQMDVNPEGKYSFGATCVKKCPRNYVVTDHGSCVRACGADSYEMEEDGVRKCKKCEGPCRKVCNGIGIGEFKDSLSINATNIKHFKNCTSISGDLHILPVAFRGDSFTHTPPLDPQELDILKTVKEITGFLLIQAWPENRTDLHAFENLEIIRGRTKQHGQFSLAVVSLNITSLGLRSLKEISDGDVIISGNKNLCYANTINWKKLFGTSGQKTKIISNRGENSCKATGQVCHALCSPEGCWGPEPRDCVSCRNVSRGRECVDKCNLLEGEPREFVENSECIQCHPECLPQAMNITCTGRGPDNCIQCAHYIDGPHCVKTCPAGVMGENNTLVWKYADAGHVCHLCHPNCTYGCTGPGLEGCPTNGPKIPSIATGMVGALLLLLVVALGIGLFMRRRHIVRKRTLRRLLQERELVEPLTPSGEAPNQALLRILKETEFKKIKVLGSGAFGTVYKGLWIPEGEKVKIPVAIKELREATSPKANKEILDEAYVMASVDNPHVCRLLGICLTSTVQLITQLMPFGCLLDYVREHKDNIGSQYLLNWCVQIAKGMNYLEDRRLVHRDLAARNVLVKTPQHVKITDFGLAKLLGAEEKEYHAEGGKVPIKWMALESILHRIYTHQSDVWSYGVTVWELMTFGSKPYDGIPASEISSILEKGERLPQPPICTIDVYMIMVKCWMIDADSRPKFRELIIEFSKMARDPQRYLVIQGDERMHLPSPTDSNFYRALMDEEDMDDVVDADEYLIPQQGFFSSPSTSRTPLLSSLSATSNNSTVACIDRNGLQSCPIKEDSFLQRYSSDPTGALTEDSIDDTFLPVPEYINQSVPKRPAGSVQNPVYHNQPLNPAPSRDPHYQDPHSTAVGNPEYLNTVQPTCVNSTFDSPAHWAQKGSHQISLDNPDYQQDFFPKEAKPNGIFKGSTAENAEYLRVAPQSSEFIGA
# [18] = target: Follistatin-related protein 3 (Homo sapiens) (UniProt O95633); assay: FSTL3 binders on small-molecule microarrays, primary screen, biochemical, small-molecule microarray, 635 nm fluorescence (AID 1105); conditions: FSTL3 binding, higher = more signal;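 note: score merges emission near 667 nm and signal to noise per printed spot across three slides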
# Sequence of Follistatin-related protein 3 (Homo sapiens) (O95633 whole entry, looked up): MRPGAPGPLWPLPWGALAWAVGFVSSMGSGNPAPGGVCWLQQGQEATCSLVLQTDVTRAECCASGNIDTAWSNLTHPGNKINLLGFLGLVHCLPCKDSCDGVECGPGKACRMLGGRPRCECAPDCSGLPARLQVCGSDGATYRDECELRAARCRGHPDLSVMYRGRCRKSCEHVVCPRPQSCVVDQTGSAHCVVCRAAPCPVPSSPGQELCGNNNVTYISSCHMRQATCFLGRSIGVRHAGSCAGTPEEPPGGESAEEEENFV
# [19] = target: Dickkopf-related protein 1 (Homo sapiens) (UniProt O94907); assay: DKK1 binders on small-molecule microarrays, primary screen, biochemical, small-molecule microarray, 635 nm fluorescence scan (AID 1106); conditions: DKK1 binding, higher = more signal;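 note: score merges emission near 667 nm with signal to noise over three replicate slides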
# Sequence of Dickkopf-related protein 1 (Homo sapiens) (O94907 whole entry, looked up): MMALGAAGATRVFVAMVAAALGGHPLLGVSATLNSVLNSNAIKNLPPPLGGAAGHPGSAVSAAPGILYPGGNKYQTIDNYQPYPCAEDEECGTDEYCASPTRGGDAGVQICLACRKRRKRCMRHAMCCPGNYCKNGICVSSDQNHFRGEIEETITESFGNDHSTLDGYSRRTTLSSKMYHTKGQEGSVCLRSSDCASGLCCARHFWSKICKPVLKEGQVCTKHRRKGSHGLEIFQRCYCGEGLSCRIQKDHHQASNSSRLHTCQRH
# [20] = system: Inhibin beta A chain (activin A); assay: INHBA (activin A) binders on microarrays, primary screen, biochemical, small-molecule microarray, 635 nm fluorescence scan (AID 1107); conditions: small-molecule microarray binding, higher = more signal;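 note: mouse activin A protein probed at 4.33 µg/mL on printed slides; score merges bound-protein fluorescence near 667 nm with spot signal-to-noise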
Structure (SMILES),composite z-score [1],z-score [2],z-score [3],z-score [4],composite z-score [5],z-score [6],composite z-score [7],composite z-score [8],composite z-score [9],composite z-score [10],composite z-score [11],composite z-score [12],composite z-score [13],z-score [14],composite z-score [15],composite z-score [16],composite z-score [17],composite z-score [18],composite z-score [19],composite z-score [20]
C[N+](C)(C)CCCCNC(=O)[C@@H]1C[C@@H]2C(=O)N[C@@H](CCCC[N+](C)(C)C)C(=O)N2[C@@H]1c1cccc(OCCO)c1,1.53 and 0.995,1.27 (inactive) and 0.389 (inactive),-0.352 (inactive) and -0.297 (inactive),-0.483 (inactive) and -1.92 (inactive),0.864 and 2.09,0.616 (inactive) and 0.374 (inactive),0.387 and 0.268,2.03 and 1.71,1.05 and 1.09,0.399 and 0.56,1.03 and 0.616,0.0631 and 0.217,-0.0665 and 0.574,-0.21 (inactive) and 0.129 (inactive),1.51 and 1.4,1.35 and 0.785,1.33 and 0.0943,1.5 and 1.33,2.14 and 1.67,0.804 and -0.833
CC(C)N1CC=CC23O[C@@H]4C=CCCOC(=O)C4[C@H]2C(=O)N(C(C)CO)[C@@H]3C1=O (stereo not given in full),1.18 and -0.323,-1.29 (inactive) and 0.11 (inactive),-1.18 (inactive) and -1.07 (inactive),-1.28 (inactive) and 0.687 (inactive),3.21 and -0.371,2.82 (inactive) and 2.22 (inactive),-0.0911 and -0.043,-1.14 and -0.975,-0.22 and -0.455,-0.317 and -0.308,0.966 and -0.2,0.802 and -0.0438,1 and 0.404,-1.6 (inactive) and -1.03 (inactive),-0.858 and -0.457,-0.132 and -0.547,-1.71 and -0.693,-1.66 and -0.676,-2.56 and -0.647,0.644 and 1.35
C=CCN(C(=O)C(c1cccs1)N(C(=O)/C=C\C(=O)O)c1ccc(CCO)cc1)C(C)(C)C (stereo not given),-0.417 and -0.231,-0.042 (inactive) and 0.181 (inactive),-0.701 (inactive) and 0.442 (inactive),-0.3 (inactive) and -0.104 (inactive),3.58 and 3.17,0.286 (inactive) and -0.294 (inactive),-0.0964 and -0.116,-2.17 and -1.9,-0.583 and -1.21,-0.106 and -0.209,-0.202 and 0.938,-0.123 and 0.0381,0.274 and 1.05,-0.14 (inactive) and 0.253 (inactive),-0.99 and -2.19,-0.265 and -0.746,-1.41 and -1.91,-1.76 and -2.36,-2.48 and -2.7,-1.03 and -2.06
C=C(C)C(=O)OC[C@@H]1CN2[C@@H](CC[C@@H](C)[C@@H]2c2ccc(Br)cc2)C(=O)O1,0.819,-0.792 (inactive),-2.7 (inactive),-1.52 (inactive),1.32,0.53 (inactive),-0.247,0.314,0.259,0.0251,0.913,-0.199,-0.374,-0.46 (inactive),0.634,0.399,0.263,1.08,0.872,0.984
C=CCN(Cc1ccccc1)C(=O)C1N(c2c(Cl)cccc2CO)C(=O)C2C(C(=O)O)C3C=CC21O3 (stereo not given),-1.44 and -1.17,-3.28 (inactive) and 1.06 (inactive),-0.875 (inactive) and -0.0197 (inactive),-1.39 (inactive) and 0.236 (inactive),-1.2 and -1.34,3.06 (inactive) and 1.29 (inactive),-0.114 and 0.0686,-2.68 and -3.18,-2.25 and -1.57,-0.21 and -0.395,-1.57 and -0.0019,0.059 and 0.175,0.845 and 1.19,-2.02 (inactive) and -0.804 (inactive),-0.944 and -1.32,-1.84 and -1.45,-1.91 and -1.77,-1.61 and -2.46,-2.28 and -1.9,-0.934 and -2.5
CCN1C(=O)[C@H]2[C@H]3[C@H](O)[C@H](O)CC(=NNC(=O)OCc4ccc(OC)cc4)[C@H]3CC[C@H]2C1=O,0.0536,0.523 (inactive),-0.312 (inactive),0.41 (inactive),0.677,-0.17 (inactive),0.656,-0.283,-0.143,0.0004,0.182,1.55,1.27,-0.324 (inactive),0.178,-0.152,-0.698,0.0229,-0.819,0.0193
Cc1ccc(S(=O)(=O)OC[C@@H]2CN3[C@@H](CC[C@@H](C)[C@@H]3c3ccc(Br)cc3)C(=O)O2)cc1,0.353 and 1.4,-0.464 (inactive) and 0.544 (inactive),-0.252 (inactive) and 0.102 (inactive),-0.182 (inactive) and 0.777 (inactive),0.454 and 0.845,0.199 (inactive) and -0.206 (inactive),-0.0389 and -0.205,0.0884 and 0.47,-0.0776 and 0.686,0.0519 and -0.0671,0.257 and 0.321,0.151 and 0.128,-0.234 and -0.289,0.479 (inactive) and 0.402 (inactive),0.0993 and 0.625,0.0442 and 0.372,0.352 and 0.49,0.0546 and 0.262,0.235 and 0.46,0.758 and 0.354
C=CCN(Cc1ccccc1)C(=O)C1N(CCCCCCO)C(=O)C2C(C(=O)O)C3C=CC21O3 (stereo not given),-0.487 and -1.4,0.101 (inactive) and -1.39 (inactive),0.624 (inactive) and -0.642 (inactive),-0.889 (inactive) and -1.51 (inactive),1.83 and 1.79,-0.142 (inactive) and 1.19 (inactive),-0.0265 and 0.0515,-1.9 and -1.38,-1.59 and -0.439,-0.322 and -0.246,0.751 and 0.912,-0.0659 and -0.197,0.991 and 0.926,-0.679 (inactive) and -1.35 (inactive),-1.02 and -2.08,-0.973 and -1.08,-1.7 and -1.71,-1.49 and -1.67,-1.79 and -4,-1.29 and -2.29
